Rows were chosen to be rich in hits. Some 1.2% of all compounds tested hit in one or more screens of this group.
GALR2 blocker = GALR2 antagonists in receptor-expressing cells, primary screen; Galanin receptor type 2 (Homo sapiens), O43603; antagonist mode; inhibition, % at 4 µM; actives 0.39% (n = 140,000);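 also: cells stimulated with galanin 1-16 at roughly its EC80; 0% = agonist challenge control and 100% = basal control without agonist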
Target sequence (O43603 whole entry, looked up): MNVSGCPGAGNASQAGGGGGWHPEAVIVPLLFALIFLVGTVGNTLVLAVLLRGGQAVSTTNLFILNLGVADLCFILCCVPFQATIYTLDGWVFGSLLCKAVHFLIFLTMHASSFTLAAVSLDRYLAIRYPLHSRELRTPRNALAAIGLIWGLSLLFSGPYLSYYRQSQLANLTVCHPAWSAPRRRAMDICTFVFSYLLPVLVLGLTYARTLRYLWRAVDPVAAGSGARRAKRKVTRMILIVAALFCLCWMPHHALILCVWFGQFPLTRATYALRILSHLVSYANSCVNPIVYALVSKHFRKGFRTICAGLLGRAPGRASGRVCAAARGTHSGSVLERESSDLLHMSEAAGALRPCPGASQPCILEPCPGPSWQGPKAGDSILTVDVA
GALR2 agonist = GALR2 receptor agonists, primary screen, cell-based; GALR2-expressing cells, agonist activation read-out; AID 803, 2007; activation, % (test concentration not listed); actives 0.48% (n = 140,000); in the data active = activation above about 5%, passing the limit was not always enough;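 also: 0% = vehicle buffer wells and 100% = reference agonist at full effect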
S1P2 agonist = S1P2 receptor agonists, primary screen, cell-based; activation, % at 4.5 µM; actives 0.46% (n = 97,000); AID 729, 2007; Sphingosine 1-phosphate receptor 2 (Homo sapiens), O95136; S1P2-expressing cell line, agonist reporter read-out; in the data active = activation above about 16%;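 also: 0% = vehicle low control and 100% = maximal reference agonist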
S1P2 antag = human S1P2 receptor antagonists, primary screen, cell-based. actives 0.21% (n = 97,000). cell-based S1P2 antagonist assay, inhibition at 5 uM. AID 736, 2007. inhibition, % at 5 µM; in the data active = inhibition above about 45%;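 also: CRE beta-lactamase reporter cells expressing human S1P2 stimulated with S1P; 0% = agonist at EC80 alone and 100% = agonist plus reference antagonist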
GALR2 blk conf = GALR2 antagonists, retest of hits, confirmation, cell-based; shares compounds with GALR2 blocker; GALR2-expressing cells, antagonist mode, inhibition; inhibition, % at 4 µM; actives 60% (n = 480); AID 866, 2007;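 also: cells stimulated with galanin at about its EC80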
BLA inh counter = inhibitors of NFAT-driven beta-lactamase reporter, confirmation, counter-screen for GALR2 antagonist project, CHO NFAT-bla cells, FRET readout | shares compounds with GALR2 blocker | thapsigargin-stimulated | inhibition, % at 4.2 µM | actives 36% (n = 480) | AID 867, 2007;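 active = inhibition above the mean inhibition across tested compounds plus 3 SD, cut at about 27% in these data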;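 also: 0% = 500 nM thapsigargin stimulated wells and 100% = unstimulated BSA only wells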
An asterisk follows results filed as active; / = not tested or not shown. Rule as the data show it, unless noted: active = inhibition above about 27%; inactive = the rest.

SMILES | GALR2 blocker | GALR2 agonist | S1P2 agonist | S1P2 antag | GALR2 blk conf | BLA inh counter
c1cnc2c(c1)ccc1cccnc12 | 36.2* | -2.3 | / | / | 48.4* | -1.6
O=C1c2cccc3c([N+](=O)[O-])ccc(c23)C(=O)N1c1ccccn1 | 34.3* | 2.1 | -8.0 | 67.3* | 49.0* | 43.7*
CC(=O)c1ccc(N2CCN(C(=O)COc3ccc(F)cc3)CC2)c(F)c1 | 28.4* | -1.7 | / | / | 8.2 | -2.3
O=S(=O)(NCc1ccncc1)c1ccc(Br)s1 | 36.7* | -1.5 | / | / | 44.0* | 8.0
COc1ccc(C/C(C)=N/NC(=O)c2cccnc2)cc1 | 3.0 | -1.1 | / | / | / | /
CCCCOc1ccc(Br)cc1CSC(=N)N | 36.3* | -0.2 | / | / | 36.7* | 65.6*
CCC(=O)Nc1nc2ccc(NC(C)=O)cc2s1 | -19.2 | -2.4 | -9.5 | 4.8 | / | /
COc1cc2nc(C)sc2cc1SC | 27.0* | -1.4 | / | / | 8.1 | 4.5
CCC1(C(=O)OC)NC(c2ccco2)C2C(=O)N(c3ccc(C)cc3)C(=O)C21 (stereo not given) | 29.7* | -2.7 | -4.6 | 0.2 | 7.4 | 1.8
Cc1ccccc1Nc1cccc2nonc12 | 33.1* | -2.8 | / | / | 37.6* | 46.8*
Cc1ccc2nsnc2c1NC(=O)c1ccc2c(c1)OCCO2 | 37.6* | -4.2 | -3.1 | -9.2 | 5.5 | 4.5
O=C(COC(=O)Cc1ccc(Cl)cc1Cl)Nc1ccccc1OC(F)F | -13.8 | 0.4 | / | / | / | /
CC(C)(C)C1=C(C#N)C(c2ccncc2)C(C#N)=C(N)O1 (stereo not given) | 32.1* | 0.9 | / | / | 14.2 | 4.2
CC(CCc1ccccc1)NC(=O)C1CCN(S(=O)(=O)N2CCOCC2)CC1 (stereo not given) | 0.7 | -0.2 | / | / | / | /
NC(=O)C1CCN(C(=O)Nc2ccccc2)CC1 | 0.1 | -1.9 | -1.1 | -22.7 | / | /
CNc1nc2cc([N+](=O)[O-])c([N+](=O)[O-])cc2nc1NC | 54.1* | -2.4 | / | / | 64.8* | 9.6
CC(Cc1cccs1)NC(=O)Nc1cccc(Cl)c1 (stereo not given) | 5.1 | -3.6 | -7.2 | -11.7 | / | /
Cc1cc(=O)n2[nH]cc(C(=O)O)c2n1 | 0.5 | -3.1 | -1.5 | -7.9 | / | /
S=C(NC1CCCCC1)N1CCN(c2ccccn2)CC1 | -5.8 | -0.3 | / | / | / | /
COC(=O)c1ccc(CNC(=O)COC(=O)C2CCC(C(C)(C)C)CC2)cc1 (stereo not given) | 1.1 | -0.5 | / | / | / | /
CCOC(=O)Nc1sc(C)c(C)c1C(N)=O | -6.5 | 0.2 | / | / | / | /
CN(C)c1ccc(NC2=C(Cl)C(=O)c3ccccc3C2=O)cc1 | 41.2* | -0.4 | / | / | 48.5* | 8.9
N#Cc1ccsc1NC(=O)CN1CCN(S(=O)(=O)c2ccccc2C(F)(F)F)CC1 | -10.0 | 0.0 | / | / | / | /
COc1ccc2[nH]c(=O)c(CN(CCCN(C)C)C(=O)Nc3ccccc3)cc2c1 | -0.9 | -0.5 | -3.2 | 13.0 | / | /
Cc1cc(C)c2c(N)c(-c3nc4ccccc4[nH]3)sc2n1 | 28.0* | -0.4 | 3.6 | -10.0 | 25.3 | -0.3
SMILES | GALR2 blocker | GALR2 agonist | S1P2 agonist | S1P2 antag | GALR2 blk conf | BLA inh counter
O=C(c1ccc(S(=O)(=O)c2ccc(F)cc2)c([N+](=O)[O-])c1)N1CCCCCC1 | 30.7* | -0.6 | / | / | 37.4* | 14.5
CC(=O)Oc1ccc2cc(-c3nc4ccccc4n3C)c(=O)oc2c1 | 36.9* | 23.4* | 37.8* | 14.5 | 22.7 | 30.0*
Cc1ccc(NS(=O)(=O)c2ccc(CCC(=O)NC3CC3)cc2)cc1 | 28.1* | -4.0 | -2.7 | -4.0 | 10.0 | 11.5
CCOc1ccc(C(=O)C(CCC(CN(C)C)C(=O)c2ccc(OCC)cc2)CN(C)C)cc1 (stereo not given) | 39.3* | 3.0 | / | / | 28.1* | 30.4*
Cc1nn(C)c(C)c1N1C(=O)c2cccc3c(Br)ccc(c23)C1=O | 29.1* | 0.7 | -6.8 | 45.2 | 30.3* | 18.3
O=C(Nc1ccc(Cl)c(Cl)c1)N(CCCN1CCOCC1)Cc1cccs1 | 5.7 | -1.4 | -3.6 | 15.7 | / | /
CCC(=O)NNc1ncnc2ccccc12 | -2.6 | -1.9 | / | / | / | /
CC(C(=O)Nc1ccccc1Sc1ccccc1)N(c1ccccc1)S(C)(=O)=O (stereo not given) | -5.6 | -3.1 | -2.2 | 16.3 | / | /

Source: PubChem
